± gives the standard deviation.

This test has as its system EfPiwi piRISC loaded with piRNA #1 (26 nt). Put plainly: pre-steady-state target cleavage rate (min^-1); auxiliary factor: 500 nM Ephydatia muelleri Gtsf1; guide: piRNA #1 5'p-UGAGGUAGUAGGUUGUAUAGUAUCCA; MIWI and MILI are mouse PIWI proteins and EfPiwi is from a freshwater sponge; tags in brackets are library labels; higher = faster piRNA-guided slicing of the target. An outline of the steps:
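In Cleave-'n-Seq, a transcribed, DNA-blocked target RNA library (0.1 nM) was combined with 1 nM active affinity-purified piRISC bearing one synthetic guide, with or without 500 nM GTSF1 partner protein. Reactions ran in HEPES–potassium acetate buffer at 33 °C for 0–8 or 0–960 min. Uncleaved targets were sequenced and normalised to depth and to weakly complementary targets, three trials were pooled, and k3 was capped at 0.0001 min^-1. The pre-steady-state cleavage rate was obtained by fitting a burst-and-steady-state model.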
Consider GGAGAGGAUACUAUACAACCUAUUACCUCA, for which the “pre-steady-state target cleavage rate” value is 0.153 ± 0.056.

Consider GGAGACGAUACUAUAAAACCUACUACCUCA, for which the “pre-steady-state target cleavage rate” value is 0.00426 ± 0.0022.

On to GGAGACGAUACUAUACAACCUACUUCGUCA, for which the “pre-steady-state target cleavage rate” value was 0.00672 ± 0.0024.

Turning to GGAGACCAUACUAAACAACCUACUACCUCA, the “pre-steady-state target cleavage rate” value is 0.0127 ± 0.0048.

Consider GGAGUGGAUACUAAACAACCAACUACCUCA, for which the “pre-steady-state target cleavage rate” value came out at 0.0031 ± 0.0017.

As to GGAGAGGAUACUAUACAACCAUACUACCUCA, the “pre-steady-state target cleavage rate” value was 0.00323 ± 0.0026.

As for GGAGUGGAUACUAUACAACCUACUUCCUCA, the “pre-steady-state target cleavage rate” value turned out to be 0.00544 ± 0.0029.

On to GGAGACCAUACUAUACAUCCAACUACCUCA, for which the “pre-steady-state target cleavage rate” value was 0.00245 ± 0.0022.

As for GGAGUGGAUACUAUACAACCCACUACCUCA, the “pre-steady-state target cleavage rate” value is 0.00487 ± 0.0019.

For GGAGACCUUACUUUACAACCUACUACCUCA, the “pre-steady-state target cleavage rate” value is 0.00728 ± 0.0042.

Consider GGAGACGAUACUAUAGUACCUACUACCUCA, for which the “pre-steady-state target cleavage rate” value was 0.00438 ± 0.0021.

Regarding GGAGUGGAUUCUAUACAUCCUACUACCUCA, the “pre-steady-state target cleavage rate” value stood at 0.00479 ± 0.0026.

As to GGAGUCGAUACUAUACAACCUACUUCCUCA, the “pre-steady-state target cleavage rate” value was determined as 0.00362 ± 0.0021.

Take GGAGAGGUUACUUUACAACCUACUACCUCA: the “pre-steady-state target cleavage rate” value was determined as 0.00375 ± 0.0031.

GGAGACCAUACUAUACAACCUACAACCUCA: the “pre-steady-state target cleavage rate” value turned out to be 0.00489 ± 0.0019.

GGAGACCAUACUAUACAACCUACUACCUAA: the “pre-steady-state target cleavage rate” value was 0.0194 ± 0.0072.

Consider GGAGUGGAUACUAUAGAACCUACUACGUCA, for which the “pre-steady-state target cleavage rate” value was found to be 0.00205 ± 0.0016.

In the case of GGAGUGGAUACUAUACAAGCUACUACCUGA, the “pre-steady-state target cleavage rate” value came out at 0.00454 ± 0.0019.

With GGAGACGAGUACUAUACAACCUACUACCUCA, the “pre-steady-state target cleavage rate” value worked out at 0.0147 ± 0.0053.

In the case of GGAGAGGAAACUAUACAACCUACUACCACA, the “pre-steady-state target cleavage rate” value came to 0.00262 ± 0.0018.

Take GGAGAGGAUACUAUAGAACCUACUACCACA: the “pre-steady-state target cleavage rate” value stood at 0.00261 ± 0.0014.

Take GGAGACGAUACUAUACAACCUACUAGCACA: the “pre-steady-state target cleavage rate” value was determined as 0.00326 ± 0.0016.

GGAGACCUUACUAUACAACGUACUACCUGA: the “pre-steady-state target cleavage rate” value stood at 0.00475 ± 0.0042.

For GGAGACGAUACUAUAGAACCUACUUCCUCA, the “pre-steady-state target cleavage rate” value was 0.00251 ± 0.0022.

As for GGAGAGGAUUACUAUACAACCUACUACCUCA, the “pre-steady-state target cleavage rate” value worked out at 0.0829 ± 0.03.

With “GGAGACCUUACUAUACAACCUACUAGGAGA [g6:g22:cont:t1A]”, the “pre-steady-state target cleavage rate” value came to 0.00279 ± 0.0024.

Consider GGAGACCUAUCUAUACAACCUACAACCUCA, for which the “pre-steady-state target cleavage rate” value was determined as 0.00366 ± 0.0032.

Take GGAGUGGAUACUAUACAACCUACUGACCUCA: the “pre-steady-state target cleavage rate” value was 0.00401 ± 0.0014.

Take GGAGACCAUACUAUUCAAGCUACUACCUCA: the “pre-steady-state target cleavage rate” value was found to be 0.00339 ± 0.0032.

Regarding GGAGACCAUACUAUACAACCUACUACAUCA, the “pre-steady-state target cleavage rate” value came out at 0.00692 ± 0.004.

Turning to GGAGACCUAACUAUACAACCUACUCCCUCA, the “pre-steady-state target cleavage rate” value is 0.00341 ± 0.0031.

Turning to GGAGACCAUACUAUACAACAUACUACCUCA, the “pre-steady-state target cleavage rate” value came to 0.00326 ± 0.0021.

GGAGACCAUAGAUUACAACCUACUACCUCA: the “pre-steady-state target cleavage rate” value came to 0.00655 ± 0.0034.

Regarding GGAGACCUUAUCUAUACAACCUACUACCUCA, the “pre-steady-state target cleavage rate” value turned out to be 0.0368 ± 0.017.

Take GGAGUGGUUACUAUACAACCAACUACCUCA: the “pre-steady-state target cleavage rate” value came out at 0.0036 ± 0.0014.

Take GGAGACGAUACUAUAUAACCUACUACCUCA: the “pre-steady-state target cleavage rate” value is 0.0091 ± 0.0042.

With GGAGACGAUACUAUACAACCUACUACUUCA, the “pre-steady-state target cleavage rate” value was 0.00983 ± 0.0039.

For the sequence GGAGUGGAUACUAUACAACCUUCUACCACA, the “pre-steady-state target cleavage rate” value was 0.00272 ± 0.0016.

Consider GGAGUGGAUAGUAUACAACGUACUACCUCA, for which the “pre-steady-state target cleavage rate” value was 0.00231 ± 0.0021.

Turning to GGAGUGGAUACUAUACAACCUACUAUCCUCA, the “pre-steady-state target cleavage rate” value was 0.00685 ± 0.0028.

For the origin of these results see the supplement of paper PMC10338343.
